FBW7 activator: human FBW7 E3 ligase activation, primary screen. AlphaScreen FBW7–phospho-cyclin E peptide binding, activator screen. 650,000 compounds, 0.13% hits. normalized activity (activation), % at 26.1 µM. Q969H0; in the data active = normalized activity above about 1.9%;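 also: purified mutant Fbw7 with reduced substrate affinity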
MITF primary: human MITF inhibition, primary screen. AID 1259374. AlphaScreen MITF homodimerization, bead proximity signal. 650,000 compounds, 0.91% hits. inhibition, % at 2.6 µM. O75030; in the data active = inhibition above about 50%
Target sequence (O75030 whole entry, looked up): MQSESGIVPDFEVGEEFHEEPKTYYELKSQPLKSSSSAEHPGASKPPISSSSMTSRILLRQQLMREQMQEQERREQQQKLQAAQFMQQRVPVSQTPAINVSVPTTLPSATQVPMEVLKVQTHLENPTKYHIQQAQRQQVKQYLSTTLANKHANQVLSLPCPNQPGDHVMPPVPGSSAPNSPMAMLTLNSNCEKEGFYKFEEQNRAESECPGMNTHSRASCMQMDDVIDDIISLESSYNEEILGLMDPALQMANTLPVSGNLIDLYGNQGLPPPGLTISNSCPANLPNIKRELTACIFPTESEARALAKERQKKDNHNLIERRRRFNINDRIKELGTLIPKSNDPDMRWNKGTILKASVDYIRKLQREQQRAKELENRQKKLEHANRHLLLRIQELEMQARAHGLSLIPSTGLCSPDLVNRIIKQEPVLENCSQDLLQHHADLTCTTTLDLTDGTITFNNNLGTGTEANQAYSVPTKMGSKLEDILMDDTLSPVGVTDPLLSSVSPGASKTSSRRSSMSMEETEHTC
GPR151 activ: activates the human receptor GPR151; PathHunter beta-arrestin GPR151 cells, luminescence; activation, % at 11.2 µM; 650,000 compounds, 1% hits; AID 1508602; in the data active = activation above about 4.9%
TEAD-YAP block: TEAD-YAP interaction inhibition. HEK-TIYL cells, TEAD-Gal4/YAP UAS-luciferase luminescence. inhibition, % at 9.12 µM. 640,000 compounds, 1.4% hits; in the data active = inhibition above about 32%
Hits are given with their value; n = inactive. An excerpt weighted towards active compounds, which were near 3.5% of everything screened.

SMILES | FBW7 activator | MITF primary | GPR151 activ | TEAD-YAP block
COc1ccc(C(=O)c2sc3nc(C)ccc3c2N)cc1OC | n | n | n | 32.9
C=CCc1ccc(OC)c(OCc2ccccc2)c1 | n | n | n | n
O=C(/C=C/c1ccc(Br)cc1)N1CCOCC1 | n | n | n | n
CC(=O)Nc1ccc(Nc2nc(-c3ccccc3)nc3c2ncn3-c2ccccc2)cc1 | n | n | n | n
CC1CCCCN1CCNC(=O)C1c2ccccc2C(=O)N(C)C1c1cccs1 (stereo unspecified) | n | n | n | n
O=C(Cc1ccccc1)N/N=C/c1ccc(O)c2ncccc12 | n | 98.2 | n | n
CC(C)(C)c1ccc(C(=O)Nc2nnc(-c3ccccc3I)s2)cc1 | n | n | n | n
CCCS(=O)(=O)Nc1nccnc1N1CCN(C(=O)c2cccn2C)CC1 | n | n | n | n
O=C(Cc1cccs1)Nc1cccc(-c2ccc(N3CCCCC3)nn2)c1 | n | n | n | 51.5
Cc1ccc(NC(=O)c2n[nH]c3ccccc23)cc1 | n | n | n | 45
COc1cc(Nc2cc(N3CCN(C(=O)c4ccco4)CC3)c3noc4c3c2C(=O)c2ccccc2-4)cc(OC)c1OC | n | n | n | 40
O=C(CCn1ncc2ccccc21)N1CCCC1c1nc2ccccc2[nH]1 (stereo unspecified) | n | n | n | n
N#CC1=C(N)OC2=C(CN(Cc3ccccc3)C/C2=C\c2ccsc2)C1c1ccsc1 (stereo unspecified) | n | n | n | n
CN(C)CCn1c2ccccc2n2cc(-c3ccc(-c4ccccc4)cc3)nc12 | n | n | n | n
NCCN1C(=O)S/C(=C\c2ccccc2)C1=O | n | n | n | n
O=C1CS/C(=N\N=C2C3CC4CC(C3)CC2C4)N1 | n | n | n | n
COC(=O)c1c(OCCc2ccccc2F)cc(=O)n2c1CCN(Cc1ccoc1)CC2 | n | n | n | n
Oc1ccc(CCNc2nc(Nc3cnccn3)nc3nc[nH]c23)cc1 | n | n | n | 39.0
O=C(NCC(c1cccs1)N1CCOCC1)c1ccc(Cl)s1 (stereo unspecified) | n | n | n | 57.3
CCCn1c(=O)c2c(nc3n(-c4ccccc4C)c(C)cn23)n(C)c1=O | n | n | n | n
c1ccc(CN2CCC(c3nc4ccccc4[nH]3)CC2)nc1 | n | n | n | n
CCOc1cc(/C=C2/C(=N)N3N=C(CC)SC3=NC2=O)ccc1OCCOc1cc(C)ccc1C(C)C | n | n | n | n
c1cc(CNc2ccc3ncc(-c4ccc5c(c4)OCO5)n3n2)ccn1 | n | n | n | 50
COc1cccc2cc(C(=O)NCc3ccco3)c(=Nc3ccc(C(=O)O)cc3)oc12 | n | n | n | 46.2
CCCc1ccc(-c2ccc(OC(=O)c3ccccc3Cl)cc2)nc1 | n | n | n | 70
SMILES | FBW7 activator | MITF primary | GPR151 activ | TEAD-YAP block
CCn1c(N2CCC(C(=O)NCCO)CC2)nc2ccccc21 | n | n | n | n
CCOc1ccc(-n2c(-c3ccc(OC)cc3)c[n+]3c2CCCCC3)cc1 | n | n | n | 85
O=C1CCCN1CCCNc1nc(Nc2ccc(-n3ccnc3)cc2)nc2c1ncn2-c1ccccc1 | n | n | n | 51.8
COc1cc(C(=O)N2N=C(C)CC2(O)C(F)(F)F)cc(OC)c1OC (stereo unspecified) | n | n | n | 59.8
COC(=O)c1ccccc1S(=O)(=O)C1CCN(C(=O)c2cnc3ccccc3n2)CC1 | n | n | n | n
CCCn1c(=O)c2ccccc2n2c(SCC(N)=O)nnc12 | n | n | n | n
Cc1nn(C)c(C)c1-c1nc(NCCN2CCOCC2)c2ncn(-c3ccsc3)c2n1 | n | n | n | 38.2
Cc1ccnc(NC(c2cccnc2)c2ccc3ccc(C)nc3c2O)c1 (stereo unspecified) | n | n | n | n
O=C(N1CCOCC1)N1CCN(S(=O)(=O)N2CCCC2)CC1 | n | n | n | n
c1ccc2sc(N3CCN(c4nc5cc6c(cc5s4)OCCO6)CC3)nc2c1 | n | n | n | n
CCOc1ccc(NC(=O)COC(=O)C2CC(=O)N(c3ccc(C)cc3)C2)cc1 (stereo unspecified) | n | n | n | n
Oc1c(C(c2ccc(C(F)(F)F)cc2)N2CCOCC2)ccc2cccnc12 (stereo unspecified) | n | n | n | 82
Cc1cc([N+](=O)[O-])ccc1N1C(=O)C=CC1=O | n | n | n | n
CCCCN(CCCC)c1ncnc2c1sc1nc(N3CCOCC3)c3c(c12)CC(C)(C)OC3 | n | n | n | n
Cc1nn(S(=O)(=O)c2ccc(Cl)cc2)c(C)c1S(=O)(=O)N1CCCC(C)C1 (stereo unspecified) | n | n | n | n
CCc1c(C)nc2cc(-c3ccc(OC)c(OC)c3)nn2c1NCCO | n | n | n | n
Cc1ccccc1/C=N/NC(=O)CNc1cccc2ccccc12 | n | n | n | n
Cc1ccc(C(C)C)c(OCC(=O)Nc2ccc(C(=O)Nc3cccc4ccccc34)cc2)c1 | n | n | n | 59.6
COc1ccc(NC(=O)c2cc3cccc(OC)c3oc2=Nc2ccc(C(=O)O)cc2)c(OC)c1 | n | n | n | n
Oc1ccc(/C=N/Nc2nn[nH]n2)c(O)c1O | n | 95 | n | n
COc1cc(Nc2cc(Nc3nccc4ccccc34)ncn2)cc(OC)c1OC | n | n | n | 49
COc1ccc(/C=C/c2nn3c(Cn4cnc5ccccc54)nnc3s2)cc1 | n | n | n | 38.5
CCN1/C(=C/c2c3ccccc3cc[n+]2CC)C=Cc2ccccc21 | n | n | n | 89.5
OCc1nc2ccc(-c3ccc4nc(CO)[nH]c4c3)cc2[nH]1 | n | n | n | 57.8
O=C1c2ccc([N+](=O)[O-])cc2C(=O)N1c1ccc(I)cc1 | 2.2 | n | n | n
SMILES | FBW7 activator | MITF primary | GPR151 activ | TEAD-YAP block
COC(=O)c1c(C)oc2c1cc(NS(=O)(=O)c1ccc(OC)cc1)c1ccccc12 | n | n | n | 51
Nc1c(C(=O)NC2CC2)sc2nc(-c3ccc4c(c3)OCO4)ccc12 | n | n | n | 42
COc1ccc(CCCC(=O)N/N=C/c2cccc(OC)c2O)cc1C | n | n | n | 42
Cc1ccc(-n2cc(-c3ccccc3)c3c(NC4CCCCC4)ncnc32)cc1Cl | n | n | n | n
Cc1cnc(N2CCCC2CO)nc1NCCCN1CCCC1=O (stereo unspecified) | n | n | n | n
c1ccc(Nc2ncn(-c3ccnc(Nc4ccc(N5CCOCC5)cc4)c3)n2)cc1 | n | n | n | 37
S=c1nc(NC2CCCCCC2)c2ccccc2[nH]1 | n | n | n | n
COC(=O)C1=CN(Cc2ccc(OC)cc2)C=C(C(=O)OC)C1c1cccc(O)c1 | n | n | n | n
CN(C)/N=C/C=C1\CC/C(=C\c2ccco2)C1=O | n | 55 | n | n
COc1ccccc1-c1cc(N)n(CCC#N)n1 | n | n | n | n
CCn1c(N2CCC(C(=O)NC3CCN(Cc4ccccc4)CC3)CC2)nc2ccccc21 | n | n | n | 39
Cc1ccc(N2CC(=O)Nc3c(sc4nc(C)cc(C)c34)C2=O)cc1 | n | n | n | n
CCc1ccc(C2=CC(c3ccccc3F)n3c(nc4ccccc43)N2)cc1 (stereo unspecified) | n | n | n | 68
CN1C/C(=C\c2ccncc2)C(=O)/C(=C/c2ccncc2)C1 | n | n | n | 95

Compound activity (PubChem)
